Holding throughout (set-up): scale not given: direction of the effect not stated beside the values
Assay [1] concerns the target Protein translocase subunit SecA (Escherichia coli (strain K12)) (UniProt P10408). In words: Assay to Identify E. coli SecA ATPase Inhibitors. Conditions: 30 µM. The format is functional.
Assay [2] addresses T1, Ubiquitin-activating enzyme e1, putative (Leishmania donovani (strain BPK282A1)) (UniProt E9BSI1).
T1 sequence (whole entry): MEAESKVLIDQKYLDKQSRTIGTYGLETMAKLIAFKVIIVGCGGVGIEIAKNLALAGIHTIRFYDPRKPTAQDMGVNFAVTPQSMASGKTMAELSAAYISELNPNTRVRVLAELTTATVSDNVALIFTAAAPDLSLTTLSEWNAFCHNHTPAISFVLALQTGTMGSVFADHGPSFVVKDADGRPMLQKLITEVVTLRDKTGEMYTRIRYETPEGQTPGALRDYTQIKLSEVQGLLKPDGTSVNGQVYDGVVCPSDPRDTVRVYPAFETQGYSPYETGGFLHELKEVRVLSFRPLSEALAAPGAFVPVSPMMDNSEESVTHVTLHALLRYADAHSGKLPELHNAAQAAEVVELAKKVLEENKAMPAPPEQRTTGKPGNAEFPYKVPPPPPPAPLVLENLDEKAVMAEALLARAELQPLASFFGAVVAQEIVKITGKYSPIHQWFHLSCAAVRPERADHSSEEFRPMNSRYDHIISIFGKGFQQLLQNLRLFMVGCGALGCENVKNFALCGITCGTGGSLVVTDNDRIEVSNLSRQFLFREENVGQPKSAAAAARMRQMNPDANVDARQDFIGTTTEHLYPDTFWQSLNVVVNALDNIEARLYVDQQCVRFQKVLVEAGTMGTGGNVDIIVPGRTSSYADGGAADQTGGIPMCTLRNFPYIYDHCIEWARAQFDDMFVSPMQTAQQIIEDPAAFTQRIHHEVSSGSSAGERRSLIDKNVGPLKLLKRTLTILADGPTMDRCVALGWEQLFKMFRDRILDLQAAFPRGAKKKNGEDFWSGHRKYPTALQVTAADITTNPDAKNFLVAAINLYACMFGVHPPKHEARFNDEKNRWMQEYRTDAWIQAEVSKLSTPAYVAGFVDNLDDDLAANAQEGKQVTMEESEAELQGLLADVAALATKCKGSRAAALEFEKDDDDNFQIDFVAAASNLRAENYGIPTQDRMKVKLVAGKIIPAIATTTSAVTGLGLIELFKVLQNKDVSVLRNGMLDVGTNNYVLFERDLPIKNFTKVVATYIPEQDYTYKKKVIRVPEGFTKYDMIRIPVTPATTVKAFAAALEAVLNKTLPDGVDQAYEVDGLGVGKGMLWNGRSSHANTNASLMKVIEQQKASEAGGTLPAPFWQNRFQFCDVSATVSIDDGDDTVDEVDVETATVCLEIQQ
In words: Leishmania donovani Ubiquitin Activating Enzyme (LdE1). It is filed as functional. Conditions: 30 µM.

Assay [3] has as its target AMP-activated protein kinase, AMPK (Homo sapiens) (UniProt P54646+O43741+P54619+Q9UGJ0+Q9Y478+Q13131+Q9UGI9). In words: AMP-dependent Kinase enzyme assay. An in vitro enzyme assay that detects ADP turnover that is directly proportional to AMPK activity. This uses naive AMPK that is activated during the assay with MK-8722. The format is functional. Conditions: 30 µM.
Assay [4] deals with Sialic acid-binding Ig-like lectin 9 (Homo sapiens) (UniProt Q9Y336). The assay is described as follows: Hs-Siglec9 ALPHAscreen SOP 20170721. Conditions: 10 µM. A general note: In Alpha technology, singlet oxygen from a donor bead excites a nearby acceptor bead.
The subject of assay [5] is Trypanosoma cruzi. The assay is described as follows: Trypanosoma cruzi phosphomannomutase and mannose-1-phosphate guanylyltransferase assay. Conditions: 10 µM. The format is functional.
For assay [6], the target named is T2, Arginase-2, mitochondrial (Homo sapiens) (UniProt P78540).
T2 sequence (whole entry): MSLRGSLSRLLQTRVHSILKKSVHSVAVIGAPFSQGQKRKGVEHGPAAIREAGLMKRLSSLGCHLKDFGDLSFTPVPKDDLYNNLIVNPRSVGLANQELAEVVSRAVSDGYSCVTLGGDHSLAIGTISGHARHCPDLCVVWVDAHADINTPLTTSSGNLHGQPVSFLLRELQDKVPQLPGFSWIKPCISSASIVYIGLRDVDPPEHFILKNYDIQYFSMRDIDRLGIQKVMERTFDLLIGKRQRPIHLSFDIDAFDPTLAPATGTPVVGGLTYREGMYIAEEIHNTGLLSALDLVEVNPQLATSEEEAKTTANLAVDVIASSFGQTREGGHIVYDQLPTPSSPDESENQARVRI
In words: in vitro enzyme assay to detect the production of urea directly proportional to the activity of Arginase II. Further: in the data most compounds retested in dose-response had high values. The format is functional.

Assay [7] has as its target T3, Proteasome subunit beta (Trypanosoma cruzi) (UniProt O96673).
T3 sequence (whole entry): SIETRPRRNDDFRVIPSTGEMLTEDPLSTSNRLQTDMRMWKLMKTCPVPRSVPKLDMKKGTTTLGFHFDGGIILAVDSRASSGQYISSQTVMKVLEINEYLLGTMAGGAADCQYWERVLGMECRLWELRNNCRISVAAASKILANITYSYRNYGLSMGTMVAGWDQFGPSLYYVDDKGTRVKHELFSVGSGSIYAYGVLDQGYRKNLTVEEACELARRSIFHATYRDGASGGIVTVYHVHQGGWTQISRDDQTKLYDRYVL
In words: Trypanosoma cruzi proteasome chymotrypsin-like activity (TcProtChymo) assay. Further: in the data most compounds retested in dose-response had high values. Conditions: 9.37 µM. It is filed as functional.

The test system of assay [8] is N/A. In words: Trypanosoma cruzi proteasome luciferase counter-screen. The format is functional. Conditions: 9.37 µM.
For assay [9], the species on record is Homo sapiens. The assay is described as follows: To identify inhibition of the IFN signalling (Jak-Stat) pathway via expression of an eGFP reporter gene under the control of an IFN-stimulated response element (ISRE) containing MxA promoter. It is filed as functional. Conditions: 30 µM. Background: Reporter assays use an easily measured gene product as a stand-in for the process of interest.

Assay [10] addresses T4, Tyrosyl-tRNA synthetase, putative (Trypanosoma cruzi (strain CL Brener)) (UniProt Q4DSP6).
T4 sequence (whole entry): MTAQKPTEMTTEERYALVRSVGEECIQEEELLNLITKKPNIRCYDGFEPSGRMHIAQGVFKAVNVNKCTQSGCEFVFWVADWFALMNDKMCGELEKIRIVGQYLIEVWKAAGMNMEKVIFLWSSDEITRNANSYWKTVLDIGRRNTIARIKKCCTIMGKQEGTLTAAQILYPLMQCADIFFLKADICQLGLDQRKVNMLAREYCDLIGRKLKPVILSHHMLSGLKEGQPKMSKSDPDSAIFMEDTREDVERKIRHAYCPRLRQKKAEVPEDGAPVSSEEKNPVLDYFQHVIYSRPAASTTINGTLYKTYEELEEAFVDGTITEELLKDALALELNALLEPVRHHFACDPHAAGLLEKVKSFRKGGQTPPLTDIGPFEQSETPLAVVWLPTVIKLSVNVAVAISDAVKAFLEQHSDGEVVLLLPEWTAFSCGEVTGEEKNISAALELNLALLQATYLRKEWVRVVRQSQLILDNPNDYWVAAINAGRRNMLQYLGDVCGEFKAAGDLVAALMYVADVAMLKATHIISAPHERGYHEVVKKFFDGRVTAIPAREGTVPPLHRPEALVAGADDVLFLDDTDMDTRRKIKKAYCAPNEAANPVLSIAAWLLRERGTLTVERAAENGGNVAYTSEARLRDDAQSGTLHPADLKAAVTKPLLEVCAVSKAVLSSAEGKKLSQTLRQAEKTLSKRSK
In words: Trypanosoma cruzi tyrosyl tRNA synthetase (TcYRS) _High Tyrosine SOP. Further: in the data most compounds retested in dose-response had high values. It is filed as functional. Conditions: 30 µM.

Assay [11] addresses T4, Tyrosyl-tRNA synthetase, putative (Trypanosoma cruzi (strain CL Brener)). The assay is described as follows: Trypanosoma cruzi tyrosyl tRNA synthetase (TcYRS) SOP. It is filed as functional. Conditions: 30 µM.
Assay [12] addresses Chromo domain-containing protein 1 (Saccharomyces cerevisiae (strain ATCC 204508 / S288c) (Baker's yeast)) (UniProt P32657). In words: ScCHD-1 Enzyme Inhibition Assay. Further: in the data most compounds retested in dose-response had high values. The format is functional. Conditions: 30 µM.

Where “and” joins values, the source holds several entries; their conditions need not be identical. Equal values may be shown once. For part of these data: Entries with a potency or affinity are not part of this list.

Chain of Chromo domain-containing protein 1 (Saccharomyces cerevisiae (strain ATCC 204508 / S288c) (Baker's yeast)) (P32657 whole entry, the tested form may be a part): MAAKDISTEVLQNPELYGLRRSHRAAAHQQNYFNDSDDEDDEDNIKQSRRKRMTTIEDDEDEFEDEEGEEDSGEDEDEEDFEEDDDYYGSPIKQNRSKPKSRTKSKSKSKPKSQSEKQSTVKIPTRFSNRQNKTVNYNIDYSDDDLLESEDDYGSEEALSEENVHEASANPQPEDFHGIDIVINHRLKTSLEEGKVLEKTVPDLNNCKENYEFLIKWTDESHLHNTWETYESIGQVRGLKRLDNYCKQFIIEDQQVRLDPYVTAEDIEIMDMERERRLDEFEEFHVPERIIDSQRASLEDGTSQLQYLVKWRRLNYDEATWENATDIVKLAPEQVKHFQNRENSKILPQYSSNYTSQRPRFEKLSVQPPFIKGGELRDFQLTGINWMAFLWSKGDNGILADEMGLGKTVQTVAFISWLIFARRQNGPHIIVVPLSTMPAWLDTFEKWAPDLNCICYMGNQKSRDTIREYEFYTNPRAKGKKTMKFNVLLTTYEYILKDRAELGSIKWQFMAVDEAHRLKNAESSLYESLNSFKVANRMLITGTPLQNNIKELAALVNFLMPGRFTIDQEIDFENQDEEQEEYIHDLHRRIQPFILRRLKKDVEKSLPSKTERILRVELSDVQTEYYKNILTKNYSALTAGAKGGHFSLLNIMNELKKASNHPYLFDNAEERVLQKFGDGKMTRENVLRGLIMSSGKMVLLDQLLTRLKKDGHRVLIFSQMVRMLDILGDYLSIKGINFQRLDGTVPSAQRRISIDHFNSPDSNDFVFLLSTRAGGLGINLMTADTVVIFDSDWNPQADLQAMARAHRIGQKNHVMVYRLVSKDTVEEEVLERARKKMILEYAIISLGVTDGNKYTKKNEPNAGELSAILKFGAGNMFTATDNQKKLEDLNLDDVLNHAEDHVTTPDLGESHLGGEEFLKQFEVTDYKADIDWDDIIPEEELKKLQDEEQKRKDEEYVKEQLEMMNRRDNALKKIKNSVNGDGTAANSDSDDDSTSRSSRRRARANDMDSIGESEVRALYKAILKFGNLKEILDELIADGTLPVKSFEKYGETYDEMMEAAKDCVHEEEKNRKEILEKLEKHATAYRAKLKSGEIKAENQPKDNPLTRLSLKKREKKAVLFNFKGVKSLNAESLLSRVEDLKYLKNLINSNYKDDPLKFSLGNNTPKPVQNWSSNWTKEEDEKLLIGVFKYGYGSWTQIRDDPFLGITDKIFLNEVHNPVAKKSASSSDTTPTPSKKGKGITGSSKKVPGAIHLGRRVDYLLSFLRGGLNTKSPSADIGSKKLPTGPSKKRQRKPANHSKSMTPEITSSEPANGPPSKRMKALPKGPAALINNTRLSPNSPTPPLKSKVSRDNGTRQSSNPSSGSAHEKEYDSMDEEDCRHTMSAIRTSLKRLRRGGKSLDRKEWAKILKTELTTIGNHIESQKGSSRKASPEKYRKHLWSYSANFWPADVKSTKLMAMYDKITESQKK
Chain of Protein translocase subunit SecA (Escherichia coli (strain K12)) (P10408 whole entry): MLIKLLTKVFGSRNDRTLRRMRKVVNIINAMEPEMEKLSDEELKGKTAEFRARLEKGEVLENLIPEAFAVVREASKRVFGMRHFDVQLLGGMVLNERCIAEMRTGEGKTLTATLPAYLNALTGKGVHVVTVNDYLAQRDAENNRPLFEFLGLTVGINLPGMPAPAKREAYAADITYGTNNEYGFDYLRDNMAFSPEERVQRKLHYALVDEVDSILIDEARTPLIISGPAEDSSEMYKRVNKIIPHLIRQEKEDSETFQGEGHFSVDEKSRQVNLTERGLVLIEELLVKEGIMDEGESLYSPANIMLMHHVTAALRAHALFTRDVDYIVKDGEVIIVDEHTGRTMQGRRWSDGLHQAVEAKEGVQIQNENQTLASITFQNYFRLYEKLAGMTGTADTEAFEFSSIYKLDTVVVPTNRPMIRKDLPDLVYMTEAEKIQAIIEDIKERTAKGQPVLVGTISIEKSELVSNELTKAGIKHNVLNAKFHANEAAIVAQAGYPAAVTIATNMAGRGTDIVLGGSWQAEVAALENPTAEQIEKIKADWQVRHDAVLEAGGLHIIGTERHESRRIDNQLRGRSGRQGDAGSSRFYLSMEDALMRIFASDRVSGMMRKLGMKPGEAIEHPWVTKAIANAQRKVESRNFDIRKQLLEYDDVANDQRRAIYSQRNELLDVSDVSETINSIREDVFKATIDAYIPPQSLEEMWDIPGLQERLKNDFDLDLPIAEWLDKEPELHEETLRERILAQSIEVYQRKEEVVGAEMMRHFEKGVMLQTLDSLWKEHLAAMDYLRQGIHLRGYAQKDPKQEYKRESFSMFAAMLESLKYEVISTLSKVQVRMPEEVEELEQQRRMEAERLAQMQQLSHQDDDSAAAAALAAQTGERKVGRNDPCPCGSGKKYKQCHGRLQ
Chain of Sialic acid-binding Ig-like lectin 9 (Homo sapiens) (Q9Y336 whole entry): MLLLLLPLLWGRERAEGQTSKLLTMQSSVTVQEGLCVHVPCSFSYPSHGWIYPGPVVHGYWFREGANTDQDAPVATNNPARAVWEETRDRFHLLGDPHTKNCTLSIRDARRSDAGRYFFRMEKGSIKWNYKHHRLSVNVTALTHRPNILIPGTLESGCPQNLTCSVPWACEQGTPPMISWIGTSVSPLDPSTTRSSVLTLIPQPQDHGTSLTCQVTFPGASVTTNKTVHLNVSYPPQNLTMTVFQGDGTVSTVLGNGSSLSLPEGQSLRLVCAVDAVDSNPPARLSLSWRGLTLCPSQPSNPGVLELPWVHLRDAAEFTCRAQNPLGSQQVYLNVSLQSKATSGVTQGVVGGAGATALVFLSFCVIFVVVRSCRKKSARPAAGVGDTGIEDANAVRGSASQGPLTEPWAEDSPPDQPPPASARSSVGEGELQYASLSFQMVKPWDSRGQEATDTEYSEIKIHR

With `CCCC(NC(=O)c1cc(C)n(C2CC2)c1C)c1nnn[nH]1` (stereo unspecified), the Percent Effect in assay [1] is -6.85%; in [2], 8%; in [3] it was -2.47%; in [4] it was 18.2%; in assay [5], 6.13%; in [6] (33.3 µM) it was 11.5%. For the same molecule, the Percent Effect in assay [7] was 41.1% and 40.1% and 33.4%; in [8], 13.1% and 10.6%; in assay [9], 14.1%; in assay [10], 8.2%; in assay [11], 11.1%; in assay [12], -4.79%.

`Cc1ccccc1-c1cncc(C2CCN(C(=O)CN(C)C)CC2)n1`: the Percent Effect in assay [1] is -4.06%; in assay [2], 6.76%; in assay [3] it was 14.4%; in assay [4], -6.59%; in assay [5], -4.74%; in assay [6] (30 µM), -1.62%. The Percent Effect in assay [6] (33.3 µM) was -8.59%; in assay [7], 9.83%; in assay [9], 19.1%; in assay [10] it was 0%; in assay [11], 1.3%; in assay [12], -14.4%.

For the molecule `COc1cc(C(=O)N(CCC#N)Cc2ccccn2)cc(OC)c1C`, the Percent Effect was -4.24% in assay [1]; -2.67% in assay [2]; -4.3% in assay [3]; 14.4% in [4]; 7.89% in assay [5]; 2.7% in assay [6] (30 µM). For the same molecule, the Percent Effect in assay [6] (33.3 µM) is -1.04%; in assay [7], 0.523%; in assay [9], 6.76%; in assay [10], -0.546%; in assay [11], 3.7%; in [12] it was -3.63%.

`O=C(NC1CCC1)[C@@H]1CCO[C@@H]2CCN(CCc3ccccc3)C[C@H]21`: the Percent Effect was -2.5% in [1]; 16.2% in assay [2]; -6.69% in assay [3]; -3.15% in assay [4]; 4.3% in [5]; 8.11% in assay [6] (30 µM). For the same molecule, the Percent Effect in assay [6] (33.3 µM) was 14.6%; in [7] it was 22.7%; in [9], 12%; in [10], 8.91%; in assay [11], 18.3%; in [12], -3.4%.

`CN(C)C(=O)[C@@H]1CCO[C@@H]2CCN(Cc3ccccc3)C[C@@H]21`: the Percent Effect in assay [1] is -1.18%; in assay [2] it was 2.7%; in assay [3], -0.272%; in [4] it was -1.07%; in assay [5], -6.45%; in assay [6] (30 µM), -1.62%. Besides, the Percent Effect in assay [6] (33.3 µM) is 2.92%; in [7] it was 20.5%; in assay [9], 10%; in assay [10], 7.92%; in [11], 8.54%; in [12], -0.0601%.

On to `Cc1ccc(C(=O)Nc2cn[nH]c2)cc1C`, for which the Percent Effect in [1] stood at 0.399%; in [2] it was 18.4%; in [3], 16.7%; in assay [4], 3.99%; in assay [5], 0.188%; in assay [6] (33.3 µM), 1.15%. The Percent Effect is 53% and 40.4% and 50.9% in [7]; 27.1% and 25% in assay [8]; 5.81% in assay [9]; 11.3% in assay [10]; 24.4% in assay [11]; -9.31% in assay [12].

Regarding `CN(Cc1ccccn1)C1CC2(CCN(Cc3cccnc3)CC2)C1`, the Percent Effect in [1] is -7.24%; in assay [2], 13.3%; in assay [3], 5.22%; in assay [4], -6.34%; in [5] it was -10%; in assay [6] (30 µM), -2.7%. The Percent Effect in assay [6] (33.3 µM) was 0.233%; in [7], 9.6%; in assay [9], 10.9%; in assay [10], 4.25%; in assay [11] it was 11.5%; in assay [12], -7.41%.

For the molecule `Cc1ccc(-c2nc(CN3CCC(C(=O)N(C)C)CC3)cs2)o1`, the Percent Effect in assay [1] was -3.42%; in assay [2], -1.27%; in [3], -1.3%; in assay [4], -4.8%; in [5] it was -0.103%; in assay [6] (33.3 µM), -1.94%. In addition, the Percent Effect is 38.5% and 41.6% and 46.1% in assay [7]; 21.6% and 19.9% in [8]; 21.9% in assay [9]; 12.5% in assay [10]; 22.8% in assay [11]; -29.5% in assay [12].

For the origin of these results see ChEMBL document CHEMBL3988442, “University of Dundee, Small-Polar-MMV Screening Library” (2021).
